Laboratory results from PubChem BioAssay AID651821 (The Scripps Research Institute Molecular Screening Center, 2012).
In all, about 370,000 compounds went through this assay and about 4,700 (1.3%) were called active. This is one part of a sample in which actives are shown more often than they occur.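 Rule for the calls: active = inhibition above the plate cutoff, the mean of all test compounds on that plate plus 3 SD (cut at about 35% in these data); inactive = the rest.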

Experiment: binders of r(CAG) RNA repeats, primary screen, biochemical, fluorescence (AID 651821);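 note: 0% = DMSO alone and 100% = 100 µM mitoxantrone as full dye displacement; higher means more dye released from RNA so lower well fluorescence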
Conditions: r(CAG) RNA repeat, TO-PRO-1 dye displacement fluorescence; at 3 µM; hits give high values
In the case of `O=C(COc1ccc2c3c(c(=O)oc2c1)CCC3)NC1CCCCC1`, the inhibition is reported as -4.24% (inactive).
With `COc1ccc(/C=C/C(=O)c2ccc(NS(=O)(=O)c3ccc(C)cc3)cc2)cc1O` the inhibition was 43% (active).
In the case of `Cc1cccc(NS(=O)(=O)c2ccc(C)c(C(=O)NCC(c3ccccc3)N(C)C)c2)c1` (stereo not given), the inhibition is reported as -4.14% (inactive).
For `COc1ccc(-c2cc(C(=O)NC(Cc3c[nH]c4ccccc34)C(=O)O)c(C)o2)cc1OC` (stereo not given), the inhibition was 53.8% (active).
With `CC(=O)Nc1nc2ncccn2c1-c1ccc(C(F)(F)F)cc1` the inhibition was 0.83% (inactive).
With `C=C1c2c(Cl)ccc(O)c2C(O)=C2C(=O)[C@]3(O)C(O)=C(C(N)=O)C(=O)[C@@H](N(C)C)[C@@H]3[C@@H](O)C12` (stereo not given in full) the inhibition was 87.2% (active).
In the case of `COc1ccc(-n2c(SCC(=O)NC3CCCC3)nnc2-c2ccncc2)cc1`, the inhibition is reported as 3.34% (inactive).
For `COc1ccc(CNS(=O)(=O)c2cc(Br)ccc2Br)cc1`, the inhibition was 2.67% (inactive).
With `C=CCOC/C=C/C#CCN(CC=C)Cc1ccc(OC)cc1OC` the inhibition was -2.46% (inactive).
In the case of `Cc1ccc(Cc2nnc(SCC(=O)Nc3ccccc3C)[nH]c2=O)cc1`, the inhibition is reported as 15.2% (inactive).
For `CCc1cccc(C)c1N(C(=O)Cn1c(CO)nc2ccccc21)C(C)COC` (stereo not given), the inhibition was -9.89% (inactive).
For `Cc1ccccc1C(=O)N1CCC(C(=O)Oc2ccc(C#N)cc2)CC1`, the inhibition was -7.52% (inactive).
With `Cc1ccc(CSc2nsc(C)c2C#N)cc1` the inhibition was -2.07% (inactive).
With `CC(C)(C)OC(=O)NCCc1ccccc1/C=C/S(=O)(=O)NCc1ccc(F)cc1` the inhibition was 3.67% (inactive).
In the case of `COC(=O)CCCC1=CC2=C(c3ccccc3)C(=O)C(C)(OC(=O)C3CCCC3)C(=O)C2=CN1c1ccc(OC)cc1` (stereo not given), the inhibition is reported as 6.99% (inactive).
With `C[C@@H]1CN([C@@H](C)CO)S(=O)(=O)c2ccc(-c3ccc(C(=O)N(C)C)cc3)cc2O[C@@H]1CN(C)Cc1ccccc1C(=O)O` the inhibition was 3.43% (inactive).
With `CCN(CC)S(=O)(=O)c1ccc(Cl)c(C(=O)NC(C)C(c2cccs2)N2CCCC2)c1` (stereo not given) the inhibition was -3.47% (inactive).
For `O=C(CSc1nnc(COc2ccccc2)n1Cc1ccco1)c1ccc2ccccc2c1`, the inhibition was 10.1% (inactive).
With `CC(=O)c1ccc(NC(=O)C2CC(=O)Nc3nc4ccccc4n32)cc1` (stereo not given) the inhibition was 2.8% (inactive).
For `O=C1c2cccc3cc(Br)cc(c23)C(=O)N1Nc1ccccc1`, the inhibition was 36.1% (active).
In the case of `N#Cc1ccc(OC[C@@H](O)CN2CCC(C(O)(c3ccccc3)c3ccccc3)CC2)c(F)c1`, the inhibition is reported as -3.22% (inactive).
For `O=C(COC(=O)CCCN1C(=O)c2cccc3cccc(c23)C1=O)NC1CCS(=O)(=O)C1` (stereo not given), the inhibition was -0.32% (inactive).
In the case of `CC(=O)Nc1cnc(-c2ccc(O)cc2C)cn1`, the inhibition is reported as 1.38% (inactive).
For `Cc1cccc(CS(=O)(=O)c2ncc(Cl)c(C(=O)Nc3ccc(F)cc3)n2)c1`, the inhibition was 2.26% (inactive).
In the case of `COc1cccc(N(C)C(=O)[C@@H](C)[C@@H](O)c2ccc3ccccc3c2)c1`, the inhibition is reported as -1.62% (inactive).
With `CCc1nnc(NC(=O)C2CCCN2S(=O)(=O)c2ccccc2)s1` (stereo not given) the inhibition was -1.9% (inactive).
With `N#Cc1c(-c2ccccc2)nc(SCc2ccc([N+](=O)[O-])cc2)[nH]c1=O` the inhibition was 74% (active).
With `Fc1cccc(Cc2c(-c3cccc(Cl)c3)nc3ccc(Br)cn23)c1` the inhibition was 48.3% (active).
With `COC(=O)Cc1nnn2c1[C@H](C)[C@H](c1ccccc1Br)OCC2` the inhibition was 2.7% (inactive).
In the case of `COc1ccc(CNC(=O)CCC(=O)Nc2nnc(C(C)C)s2)cc1`, the inhibition is reported as -3.44% (inactive).
For `COC(=O)C1CN(Cc2ccc(F)cc2)CCS(=O)(=O)N1Cc1ccc(Cl)cc1` (stereo not given), the inhibition was 2.48% (inactive).
With `CCC(C)Cn1c(O)cc2nn(-c3nc4ccccc4s3)c(=O)c-2c1C` (stereo not given) the inhibition was 56.8% (active).
For `CCOC(=O)C1=C(C)NC(SC)=NC1c1ccccc1` (stereo not given), the inhibition was 0.67% (inactive).
For `COc1ccc([C@H]2OC(=O)C[C@H]2C(=O)N2CCN(c3ccccc3F)CC2)cc1OC`, the inhibition was -0.41% (inactive).
With `CC(=O)OC12CCCN(C1)/C(=C/c1ccncc1)C2` (stereo not given) the inhibition was 3.52% (inactive).
With `CSC1=NN(c2ccccc2)CN(c2ccccc2)N1C` the inhibition was 0.22% (inactive).
For `COc1ccc(S(=O)(=O)NC(C)c2ccccc2)cc1C(=O)N1CCCCC1` (stereo not given), the inhibition was -7.44% (inactive).
For `O=C(O)C1CCCN1S(=O)(=O)c1ccc(Br)cc1` (stereo not given), the inhibition was -0.5% (inactive).
For `COCc1[nH]nc2c1C(c1ccccc1)N(c1ccccc1)C2=O` (stereo not given), the inhibition was -0.7% (inactive).
For `CC1(Cc2cccc(C#N)c2)C(=O)Nc2ccc(-c3cccc(C(F)(F)F)c3)cc21` (stereo not given), the inhibition was 2.77% (inactive).
With `CS(=O)(=O)c1ccccc1C(=O)Nc1ccc2sccc2c1` the inhibition was 2.53% (inactive).
With `Cc1ccc(-c2nc3ccc(Br)cn3c2Cc2ccccc2C(F)(F)F)cc1` the inhibition was 30.3% (inactive).
In the case of `COc1ccc(S(=O)(=O)Nc2ccc3c(c2)C(=O)N([C@H](C)CO)C[C@H](C)[C@@H](CN(C)C)OCCCC[C@H](C)O3)cc1`, the inhibition is reported as 8.48% (inactive).
In the case of `COc1ccccc1CSc1ncc(-c2ccc([N+](=O)[O-])cc2)[nH]1`, the inhibition is reported as 6.09% (inactive).
With `CCC(C)n1[nH]c(=O)cc1N` (stereo not given) the inhibition was -0.11% (inactive).
For `CC1CCN(S(=O)(=O)c2nnc(NC(=O)COc3ccccc3F)s2)CC1`, the inhibition was 8.39% (inactive).
For `Cc1cc2nc(-c3ccco3)c(Cc3cccc(F)c3)n2c(C)c1Br`, the inhibition was 37% (active).
In the case of `COc1ccc(-c2cc(=O)oc3cc(OC(C)C(=O)NCC4CCC(C(=O)O)CC4)ccc23)cc1` (stereo not given), the inhibition is reported as 8.77% (inactive).
For `COC(=O)Cc1cc(=O)n(-c2nc3ccccc3s2)[nH]1`, the inhibition was 60.6% (active).
In the case of `COC(=O)c1cc(S(=O)(=O)N2CCN(c3ccccc3C)CC2)cn1C`, the inhibition is reported as 1.46% (inactive).
In the case of `CCOc1cc(/C=C(\C#N)c2nc(-c3cccs3)c(NC(C)=O)s2)ccc1O`, the inhibition is reported as 37.7% (active).
In the case of `N#Cc1c(NC(=O)C2CCCO2)sc2c1CCCCC2` (stereo not given), the inhibition is reported as -2.89% (inactive).
With `O=C(Nc1cccc(F)c1)c1cc(-c2ccco2)nc2ccccc12` the inhibition was 35% (active).
With `CCCCNC(=O)C[C@@H]1C[C@@]2(C(=O)OCC)CCC=C2N(Cc2cccc3ccccc23)C1=O` the inhibition was 1.85% (inactive).
For `Cc1cc(C)c(C#N)c(SCc2ccc3c(c2)OCO3)n1`, the inhibition was 4% (inactive).
